This note sets out measurements from PubChem BioAssay (Tox21).

Inconclusive results are not listed. Activity calls are given as the source filed them. Calls follow the shape of the dose curve; as a rule, active = well fitted cell-killing curve with a large enough effect in the repeat runs; inconclusive = weak or mixed curves; inactive = flat fitted curve, though single readings scatter.
% is scaled to controls: 0 for no effect and ±100 for the full control effect.

This test can be described thus: qHTS RealTime-Glo MT Cell Viability Assay in HepG2 cells - 16 hour (AID 1224885). Also: nearly all actives have a fitted effect of over 50% in size. Conditions: RealTime-Glo luminescence; series mostly up to 76.8 µM; activity change, negative = cytotoxic: at the top concentration. The gist of the method:
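qHTS, HepG2, 600 cells/well, RealTime-Glo (NanoLuc + prosubstrate) added with cells; 5 h preincubation; DMSO compound addition; 37 C; luminescence at 0/8/16/24/32/40 h.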
In general terms: Quantitative high-throughput screening tests each substance at several concentrations.
On to `O=C(O)CCN(C1(C(=O)NO)CCCC1)S(=O)(=O)c1ccc(Oc2ccc(F)cc2)cc1`, for which the “activity change, negative = cytotoxic” value is 5.29% (inactive). Take `COc1cc(/C=C/c2ccccc2)oc(=O)c1`: the “activity change, negative = cytotoxic” value was -3.32% (inactive). As for `CC/C=C\CCCCCO`, the figure is 2.09% (inactive); as for `OC12N=C(c3ccccc3)SC1Cc1cc(Cl)ccc12` (stereo not drawn), -16.1% (inactive); as for `C#C[C@]1(OC(C)=O)CC[C@H]2[C@@H]3CCC4=C[C@@H](OC(C)=O)CC[C@@H]4[C@H]3CC[C@@]21C`, -14.1% [at 35.3 µM] (inactive). As for `C/C=C/C=C/COC(=O)C(C)C`, the “activity change, negative = cytotoxic” value was -22.5% (inactive).

For `C#C[C@]1(OC(C)=O)CC[C@H]2[C@@H]3CCC4=C/C(=N/O)CC[C@@H]4[C@H]3CC[C@@]21CC`, the “activity change, negative = cytotoxic” value is -21.6% [at 35.3 µM] (inactive). As for `CC(C)=CCNc1ncnc2c1ncn2[C@@H]1O[C@H](CO)[C@@H](O)[C@H]1O`, the “activity change, negative = cytotoxic” value is -12.8% [at 35.3 µM] (inactive). As to `COc1ccc2c(c1)c(CC(=O)OC/C=C(\C)CC/C=C(\C)CCC=C(C)C)c(C)n2C(=O)c1ccc(Cl)cc1`, the “activity change, negative = cytotoxic” value was -15% [at 35.3 µM] (inactive). On to `Cc1cc(-c2ccc(N=Nc3cc(S(=O)(=O)O)c4ccccc4c3N)c(C)c2)ccc1N=Nc1cc(S(=O)(=O)O)c2ccccc2c1N`, for which the “activity change, negative = cytotoxic” value was -8.24% (inactive).

As for `CCc1oc2ccccc2c1C(=O)c1cc(I)c(O)c(I)c1`, the “activity change, negative = cytotoxic” value was -0.836% [at 35.3 µM] (inactive). As for `C=CC(=O)OCCOC(=O)C=C`, the “activity change, negative = cytotoxic” value was -7.19% (inactive). As for `Cc1ccc(O)c(O)c1`, the “activity change, negative = cytotoxic” value is -12.3% (inactive). In the case of `CCCCCCCCCCC[C@@H](C[C@@H]1OC(=O)[C@H]1CCCCCC)OC(=O)[C@H](CC(C)C)NC=O`, the “activity change, negative = cytotoxic” value is -14% [at 35.3 µM] (inactive). For `[Cl][Pt-2]([Cl])([Cl])[Cl]`, the “activity change, negative = cytotoxic” value is 0.247% (inactive). On to `COc1cccc(OC)c1C(=O)O`, for which the “activity change, negative = cytotoxic” value is 0.534% (inactive). With `C=C(C)C(=O)OCCCCCCCCCC`, the “activity change, negative = cytotoxic” value is 0.258% (inactive). Turning to `CCCCC(CC)COC(=O)CCCCC(=O)OCc1ccccc1` (stereo not drawn), the “activity change, negative = cytotoxic” value is -6.06% (inactive).
